Records with an inconclusive call do not appear. Values without a mark were called inactive. The source made the active and inactive calls. Calls come from the whole dose curve; as a rule, active = well fitted curve in the direction sought with a large enough effect; inconclusive = small, poorly fitted or top-dose-only effect, or another doubt; inactive = no such curve, though single readings can be large; an effect the other way counts as inactive or inconclusive. Positions of bridges follow the written chain, without caps; N, C: chain ends. Non-standard residues stand in square brackets, D forms with d. Residues, ends and D or L forms follow the SMILES beside them. ξ: configuration not given here. *: point of attachment. Octanoyl(6-Me) = CCC(C)CCCCC(=O)*; ξThr(3R) = C[C@@H](O)C(N)C(=O)O; dDab = NCC[C@@H](N)C(=O)O; Dab = NCC[C@H](N)C(=O)O
Columns and labels:
[1] = qHTS of pediatric cancer cell lines to identify multiple opportunities for drug repurposing: Primary screen for A673 cells (AID 1347092); note: nearly all actives have a fitted effect of over 45% in size; for activity change, negative = cytotoxic: % is set by controls: 0 for no effect and ±100 for the full control effect
Method in brief: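 Luminescence from CellTiter-Glo, taken after 15 min at room temperature, served as the proxy for metabolically active cells following 48 h treatment. Both potency and efficacy were taken from curves fitted to the titration data.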

[2] = qHTS of pediatric cancer cell lines to identify multiple opportunities for drug repurposing: Primary screen for BT-37 cells (AID 1347094);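 for activity change, negative = cytotoxic: series mostly up to about 57 µM; plate controls were DMSO for no effect and bortezomib for full effect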
Method in brief: (§1)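 Quantitative HTS format: each compound titrated (MIPE 11 points from 0.78 nM, NPC 8 points from 0.59 nM) onto cells plated 5 hours earlier. After 48 h at 37 degrees C, CellTiter-Glo luminescence was recorded.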

[3] = qHTS of pediatric cancer cell lines to identify multiple opportunities for drug repurposing: Primary screen for NB-EBc1 cells (AID 1347095);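 for activity change, negative = cytotoxic: plate controls were DMSO neutral control for no effect and bortezomib for full effect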
Method in brief: as §1

[4] = qHTS of pediatric cancer cell lines to identify multiple opportunities for drug repurposing: Primary screen for Saos-2 cells (AID 1347097); note: nearly all actives have a fitted effect of over 40% in size; for activity change, negative = cytotoxic: % is set by controls: 0 for no effect and ±100 for the full control effect
Method in brief: as §1

[5] = qHTS of pediatric cancer cell lines to identify multiple opportunities for drug repurposing: Primary screen for SK-N-SH cells (AID 1347098); note: nearly all actives have a fitted effect of over 65% in size;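 for activity change, negative = cytotoxic: DMSO served as neutral control and bortezomib at 2.3 µM as positive control; % is set by controls: 0 for no effect and ±100 for the full control effect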
Method in brief: (§2)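 Cells (500-1,000/well) rested 5 h, then received compounds for 48 h; metabolically active cells were measured by CellTiter-Glo luminescence. Final concentrations spanned up to 46 µM (MIPE, 11-point) or 0.59 nM-46 µM (NPC, 8-point) in primary screens, 11-point in follow-ups.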

[6] = qHTS of pediatric cancer cell lines to identify multiple opportunities for drug repurposing: Primary screen for LAN-5 cells (AID 1347100);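 for activity change, negative = cytotoxic: plate controls were DMSO neutral control for no effect and bortezomib positive control for full effect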
Method in brief: as §2

[7] = qHTS of pediatric cancer cell lines to identify multiple opportunities for drug repurposing: Primary screen for BT-12 cells (AID 1347101); note: nearly all actives have a fitted effect of over 25% in size;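 for activity change, negative = cytotoxic: plate controls were DMSO for no effect and bortezomib positive control for full effect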
Method in brief: as §2

[8] = qHTS of pediatric cancer cell lines to identify multiple opportunities for drug repurposing: Primary screen for U-2 OS cells (AID 1347096); note: nearly all actives have a fitted effect of over 50% in size;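 for activity change, negative = cytotoxic: plate controls were DMSO wells for no effect and bortezomib positive control wells for full effect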
Method in brief: as §2

[9] = qHTS of pediatric cancer cell lines to identify multiple opportunities for drug repurposing: Primary screen for NB1643 cells (AID 1347099); note: nearly all actives have a fitted effect of over 50% in size;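 for activity change, negative = cytotoxic: plate controls were DMSO neutral control for no effect and bortezomib positive control for full effect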
Method in brief: as §1
Potency is the fitted concentration of half-maximal effect.

| Compound | Potency [1] | Potency [2] | Potency [3] | Potency [4] | Potency [5] | Potency [6] | Potency [7] | Potency [8] | Potency [9] | activity change, negative = cytotoxic [8] |
| --- | --- | --- | --- | --- | --- | --- | --- | --- | --- | --- |
| Cc1[nH]c(C=C2C(=O)Nc3ccccc32)c(C)c1CCC(=O)O | 1.18 µM (active) | 0.863 µM (active) | 0.148 µM (active) | 3.32 µM (active) | 0.541 µM (active) | 0.132 µM (active) | 7.69 µM (active) | – | – | – |
| Cc1cncc2cccc(S(=O)(=O)N3CCCN(C(=O)CN)C[C@@H]3C)c12 | 14.8 µM (active) | inactive | – | 2.35 µM (active) | – | 1.48 µM (active) | – | inactive | inactive | – |
| C#C[C@]1(O)CC[C@@H]2[C@@H]3CCC4=CC(=O)CC[C@@H]4[C@H]3CC[C@@]21CC | inactive | inactive | inactive | inactive | – | inactive | inactive | inactive | inactive | – |
| COc1cccc2c1C(=O)c1c(O)c3c(c(O)c1C2=O)C[C@@](O)(C(C)=O)C[C@H]3O[C@H]1C[C@H](N)[C@H](O)[C@H](C)O1 | 0.0469 µM (active) | 0.0273 µM (active) | – | 0.264 µM (active) | 0.121 µM (active) | – | 0.0769 µM (active) | 0.118 µM (active) | – | – |
| Cn1cc(C2=C(c3c4n(c5ccccc35)CCC(CN)C4)C(=O)NC2=O)c2ccccc21 (configuration not stated) | 5.9 µM (active) | 27.3 µM (active) | 18.7 µM (active) | 18.7 µM (active) | 24.1 µM (active) | 26.4 µM (active) | 27.3 µM (active) | – | 26.4 µM (active) | – |
| Cc1ccc(-n2[nH]c(C)c(N=Nc3cccc(-c4cccc(C(=O)O)c4)c3O)c2=O)cc1C | 13.3 µM (active) | 19.5 µM (active) | 6.62 µM (active) | 13.3 µM (active) | – | – | – | – | – | – |
| O=C1NC(=O)[C@@H](c2cn3c4c(cccc24)CCC3)[C@H]1c1c[nH]c2ccccc12 | 0.235 µM (active) | 2.17 µM (active) | 0.0469 µM (active) | 0.148 µM (active) | inactive | 0.332 µM (active) | 2.17 µM (active) | – | – | – |
| c1cc(CN2CCCNCCNCCCNCC2)ccc1CN1CCCNCCNCCCNCC1 | inactive | inactive | inactive | inactive | – | inactive | inactive | inactive | – | – |
| CS(=O)(=O)N1CCc2c(-c3cnc(N)nc3)nc(N3CCOCC3)nc21 | 0.935 µM (active) | – | 0.235 µM (active) | 0.935 µM (active) | – | 0.332 µM (active) | – | – | 0.469 µM (active) | – |
| CCOc1cc2c(c(F)c1OCC)C(=N)N(CC(=O)c1cc(N3CCOCC3)c(OC)c(C(C)(C)C)c1)C2 | 9.35 µM (active) | 27.3 µM (active) | – | 14.8 µM (active) | – | – | – | – | 4.69 µM (active) | – |
| FC(F)c1nc2ccccc2n1-c1nc(N2CCOCC2)nc(N2CCOCC2)n1 | 1.18 µM (active) | 1.09 µM (active) | 0.662 µM (active) | 0.526 µM (active) | – | 1.18 µM (active) | 1.22 µM (active) | – | 1.48 µM (active) | – |
| Cc1cnn(C)c1C(=O)Nc1cc(Nc2ccc3c(C=Cc4ccccn4)n[nH]c3c2)ccc1F | 14.8 µM (active) | 24.3 µM (active) | – | 20.9 µM (active) | – | – | 10.9 µM (active) | – | 14.8 µM (active) | – |
| CCCCCCCCCCCC(CC1OC(=O)C1CCCCCC)OC(=O)C(CC(C)C)NC=O (configuration not stated) | inactive | inactive | – | 14.8 µM (active) | – | inactive | inactive | inactive | – | – |
| CCC(C=C[C@@H]1OC(=O)C=C[C@H]1C)=C[C@H](C)CC=CC(C)=C[C@@H](C)C(=O)[C@@H](C)[C@H](O)[C@@H](C)CC(C)=CC(=O)O | 0.0247 µM (active) | 0.0102 µM (active) | 0.0247 µM (active) | – | 0.0403 µM (active) | – | 0.0322 µM (active) | – | – | 13.2% [at 1.86 µM] |
| O=C(O)CCCCCC(=O)NN=C1CCCC1 | inactive | inactive | – | inactive | – | inactive | inactive | inactive | inactive | – |
| CCC(C)CCCCC(=O)N[C@@H](CCN)C(=O)NC(C(=O)N[C@H](CCN)C(=O)N[C@@H]1CCNC(=O)C([C@@H](C)O)NC(=O)[C@@H](CCN)NC(=O)[C@@H](CCN)NC(=O)[C@@H](CC(C)C)NC(=O)[C@H](Cc2ccccc2)NC(=O)[C@H](CCN)NC1=O)[C@@H](C)O (stereo partly drawn) ({Octanoyl(6-Me)}-[Dab][ξThr(3R)][dDab][dDab][Dab]F[dL][dDab][dDab][ξThr(3R)]; lactam 4-C) | inactive | inactive | – | inactive | inactive | inactive | inactive | inactive | inactive | – |
| NS(=O)(=O)OC[C@@H]1C[C@@H](n2ccc3c(N[C@H]4CCc5ccccc54)ncnc32)C[C@H]1O | 0.148 µM (active) | – | 0.132 µM (active) | – | inactive | 0.833 µM (active) | – | – | 6.62 µM (active) | – |
| N#CC(=C(O)c1ccc(Cl)cc1Cl)c1nc2cc(Cl)ccc2c(=O)[nH]1 | inactive | inactive | – | – | inactive | inactive | inactive | inactive | 20.9 µM (active) | – |
| Cc1cc(Nc2ncc3c(n2)N(C)C(=O)N(c2cc(NC(=O)c4cccc(C(F)(F)F)c4)ccc2C)C3)n(C)n1 | 0.372 µM (active) | – | 0.743 µM (active) | 0.372 µM (active) | 0.607 µM (active) | 0.935 µM (active) | – | 0.935 µM (active) | 0.209 µM (active) | – |
| O=C1c2c(O)cccc2[C@@H]([C@@H]2O[C@H](CO)[C@@H](O)[C@H](O)[C@H]2O)c2cc(CO)cc(O)c21 | inactive | inactive | – | inactive | inactive | inactive | inactive | inactive | – | – |
| CC(=O)C1=C(O)C=C2Oc3c(C(C)=O)c(O)c(C)c(O)c3C2(C)C1=O (configuration not stated) | 0.187 µM (active) | 1.37 µM (active) | – | 1.48 µM (active) | inactive | – | 1.72 µM (active) | inactive | – | – |
| CCc1c(O)cc(O)c(C(=O)c2ccc(OCCN3CCOCC3)c(OC)c2)c1CC(=O)N(CCOC)CCOC | 0.935 µM (active) | 1.09 µM (active) | 4.18 µM (active) | – | 6.81 µM (active) | 0.59 µM (active) | – | inactive | – | – |
| Cn1cc(-c2ccc3ncc(Cc4ccc5ncccc5c4)n3n2)cn1 | inactive | inactive | inactive | – | inactive | inactive | inactive | inactive | inactive | – |

From PubChem BioAssay (NCATS)
